Data reported in PubChem BioAssay (Tox21).
Inconclusive results are not listed. Active and inactive are the calls of the source. Unless noted, the call rests on the fitted dose curve; in most records, active means well fitted curve in the direction sought with a large enough effect in the repeat runs; inconclusive means weak or mixed curves; inactive means no such curve, though single readings can be large; an effect the other way counts as inactive or inconclusive.

Experiments:
[1] = qHTS assay for small molecule agonists of the p53 signaling pathway (AID 651631; calls by dose curve; further: nearly all actives have a fitted effect of over 15% in size; further: potency means the concentration at half of the fitted maximal effect)
Method in brief: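 HCT-116 cells carrying a beta-lactamase reporter under p53 response elements were dosed with compound for 16 h at 37 °C. LiveBLAzer B/G FRET substrate was then added for 2 h at room temperature, and fluorescence intensity was read to detect pathway agonism.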

[2] = qHTS assay for small molecules that induce genotoxicity in human embryonic kidney cells expressing luciferase-tagged ATAD5 (AID 651632); further: nearly all actives have a fitted effect of over 15% in size
Method in brief: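 Reporter cells (HEK293T) express luciferase-tagged ATAD5, a protein that accumulates after DNA damage. Treat 16 hr at 37C/5% CO2, add Amplite, wait 30 min at RT, and read luminescence.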

[3] = qHTS assay for small molecule agonists of the p53 signaling pathway - cell viability (AID 651633; calls by dose curve; further: nearly all actives have a fitted effect of over 30% in size; further: potency means the concentration at half of the fitted maximal effect)
Method in brief: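 Viability counter-read: CellTiter-Glo luminescence (30 min, room temperature) in the same p53RE-bla plates. These plates had been exposed to compounds for 16 h at 37 C.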

[4] = qHTS assay for small molecules that induce genotoxicity in human embryonic kidney cells expressing luciferase-tagged ATAD5 - cell viability (AID 651634; calls by dose curve; further: nearly all actives have a fitted effect of over 25% in size; further: potency means the concentration at half of the fitted maximal effect)
Method in brief: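 Seeding of 2,000 HEK293T ATAD5-luciferase cells per well preceded pin-tool compound transfer. Plates sat 15.5 hr at 37C under 5% CO2, then fluorescence was read after 30 min with CellTiter-Fluor.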

[5] = qHTS assay for small molecule disruptors of the mitochondrial membrane potential - cell viability (AID 720634; calls by dose curve;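 further: human HepG2 liver cancer cells; series mostly up to about 83 µM; nearly all actives have a fitted effect of over 20% in size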)
Method in brief: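 Measuring cytotoxicity alongside mitochondrial potential, the screen quantified ATP by luminescence in HepG2 cells after 1 hr compound incubation and a 30 min room-temperature CellTiter-Glo step.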

[6] = qHTS assay for small molecule disruptors of the mitochondrial membrane potential (AID 720635); further: potency means the concentration at half of the fitted maximal effect
Method in brief: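 Mitochondrial membrane potential tracked with Mito-MPS dye, red aggregates (ex 540/em 590 nm) against green monomers (ex 490/em 535 nm). Compound treatment 1 hr at 37C, dye 30 min in HepG2.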

[7] = qHTS assay to test for compound auto fluorescence at 590 nm (red) in HepG2 cells (AID 720674)
Method in brief: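 We screened compounds on adherent HepG2 cells, incubating them for an hour at 37 C in 5% CO2 before reading emission at 590 nm under 540 nm excitation; values reflect equivalence to Rose Bengal sodium fluorescence.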

[8] = qHTS assay to test for compound auto fluorescence at 535 nm (green) in HepG2 cells (AID 720675)
[9] = qHTS assay to test for compound auto fluorescence at 460 nm (blue) in HEK293 cells (AID 720678)
Method in brief: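 HEK293 cells (2,000 per well, medium with 10% dialyzed FBS) attached for 4-5 hr at 37C, then received compound and stood overnight at 37C, 5% CO2. Blue fluorescence was read at Ex/Em 405/460 nm and expressed relative to triamterene.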

[10] = qHTS assay to test for compound auto fluorescence at 590 nm (red) in HEK293 cells (AID 720679)
Method in brief: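 HEK293 cells (2,000/well, medium with 10% dialyzed FBS) attached for 4-5 hr at 37C, received 23 nL compound and were incubated overnight at 37C, 5% CO2. Red fluorescence was then read at 540/590nm Ex/Em, referenced to Rose Bengal sodium.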

Measured: Potency

ClC1=C(Cl)C1(Cl)Cl
inactive: all assays above

CC(=O)Oc1cccc(O)c1
not listed: [6]
inactive: all other assays above

O=S(=O)(O)CO
not listed: [6] | [10]
inactive: all other assays above

CC1CCc2nccnc21 (centres undefined)
inactive: all assays above

COc1cc(NS(=O)(=O)c2ccc(N)cc2)nc(C)n1
inactive: all assays above

C[C@H](CS)C(=O)N1CCC[C@H]1C(=O)O
not listed: [6]
inactive: all other assays above

C=C(C)C(=O)OCCC(F)(F)C(F)(F)C(F)(F)C(F)(F)C(F)(F)C(F)(F)F
inactive: all assays above

O=NN(CCCl)C(=O)NCCCl
active: [1] 1.19 µM
inactive: all other assays above

Cc1cccc(C)c1NC(=O)c1cc(S(N)(=O)=O)c(Cl)cc1O
inactive: all assays above

CCCC(=O)OC(=O)CCC
not listed: [10]
inactive: all other assays above

CC(=O)OCCC1CCCCC1
inactive: all assays above

CS(=O)(=O)c1ccc([C@@H](C[C@H]2CCC(=O)C2)C(=O)Nc2cnccn2)cc1Cl
not listed: [10]
inactive: all other assays above

CC(=O)C(C)=O
not listed: [5] | [6]
inactive: all other assays above

COc1ccc(N)c([N+](=O)[O-])c1
not listed: [4] | [10]
inactive: all other assays above

CC(=O)OCC(=O)[C@@]1(OC(C)=O)[C@@H](C)C[C@H]2[C@@H]3C[C@H](F)C4=CC(=O)C=C[C@]4(C)[C@@]3(F)[C@@H](O)C[C@@]21C
not listed: [5] | [6]
inactive: all other assays above

Nc1ccc(S(=O)(=O)NCc2ccccc2)cc1
not listed: [5] | [10]
inactive: all other assays above

CC[C@H]1OC(=O)[C@H](C)[C@@H](O[C@H]2C[C@@](C)(OC)[C@@H](O)[C@H](C)O2)[C@H](C)[C@@H](O[C@@H]2O[C@H](C)C[C@H](N(C)C)[C@H]2O)[C@](C)(O)C[C@@H](C)CN(C)[C@H](C)[C@@H](O)[C@]1(C)O
not listed: [6]
inactive: all other assays above

NC(=O)c1ccccc1[N+](=O)[O-]
not listed: [6]
inactive: all other assays above

Cc1cc(CCC(=O)OCCOCCOCCOC(=O)CCc2cc(C)c(O)c(C(C)(C)C)c2)cc(C(C)(C)C)c1O
active: [6] 59.6 µM
not listed: [5]
inactive: all other assays above

CC1C(C)(C)C2=C(C(=O)CCC2)C1(C)C (centres undefined)
not listed: [6]
inactive: all other assays above

O=c1[nH][nH]c(=O)c2cc([N+](=O)[O-])ccc12
not listed: [6]
inactive: all other assays above

Cc1cccc2sc(N)nc12
not listed: [5] | [6]
inactive: all other assays above

C=C(C)c1ccccc1
not listed: [5] | [10]
inactive: all other assays above

CCC(=O)OCc1ccc(OC)cc1
not listed: [5]
inactive: all other assays above

CCN(CC)c1ccc(C(=C2C=CC(=[N+](CC)CC)C=C2)c2ccc(S(=O)(=O)O)cc2S(=O)(=O)[O-])cc1
active: [3] 27.3 µM | [4] 27.3 µM
not listed: [5] | [6]
inactive: all other assays above
